About 83,000 compounds went through this panel and 20% of them were active in at least one assay; those are over-represented in the sample as a whole.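 Treatment: one concentration, 48 hours, 96-well format. Scoring: percent growth, with anything below 10 considered active.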 Calls of active or inactive are those of the source.
Assays:
Experiment in all cases: NCI-60 one-dose screen, 48 h (100 = growth as untreated, 0 = no growth, -100 = all killed)
HCT-15 colon = conditions: 10 µM
HT29 colon = conditions: 10 µM
SNB-75 CNS = conditions: 10 µM
SNB-19 CNS = conditions: 10 µM
U251 CNS = conditions: 10 µM
PC-3 prostate = conditions: 10 µM
SK-MEL-5 melanoma = conditions: 10 µM
UACC-62 melanoma = conditions: 10 µM unless noted
LOX IMVI melanoma = conditions: 10 µM
SK-MEL-28 melanoma = conditions: 10 µM

Measured: growth

OC1CCCc2ccccc21 (configuration not stated)
inactive: HCT-15 colon 108% | HT29 colon 101% | SNB-75 CNS 88% | SNB-19 CNS 90.8% | U251 CNS 108% | PC-3 prostate 103% | SK-MEL-5 melanoma 111% | UACC-62 melanoma 100% | LOX IMVI melanoma 104% | SK-MEL-28 melanoma 120%

COc1cc2nc3cc([N+](=O)[O-])ccc3c(Cl)c2cc1OC
inactive: HCT-15 colon 94.6% | HT29 colon 105% | SNB-75 CNS 104% | SNB-19 CNS 106% | U251 CNS 89.1% | PC-3 prostate 90.9% | SK-MEL-5 melanoma 99.1% | UACC-62 melanoma 74.8% | LOX IMVI melanoma 105% | SK-MEL-28 melanoma 108%

O=C1Cc2ccccc2C(=O)O1
inactive: HCT-15 colon 110% | HT29 colon 109% | SNB-75 CNS 95.8% | SNB-19 CNS 103% | U251 CNS 104% | PC-3 prostate 85.1% | SK-MEL-5 melanoma 105% | UACC-62 melanoma 106% | LOX IMVI melanoma 102% | SK-MEL-28 melanoma 106%

COc1cc(/C=N\Nc2ccccc2)ccc1OC(=O)c1ccccc1
active: LOX IMVI melanoma 3.86%
inactive: HCT-15 colon 24.4% | HT29 colon 72.5% | SNB-75 CNS 85.4% | SNB-19 CNS 108% | U251 CNS 81.5% | PC-3 prostate 49.8% | SK-MEL-5 melanoma 74.7% | UACC-62 melanoma 24.4% | SK-MEL-28 melanoma 87.6%

N#CCCc1ccc(O)cc1
inactive: HCT-15 colon 95.1% | HT29 colon 108% | SNB-75 CNS 88.3% | SNB-19 CNS 110% | U251 CNS 96.9% | PC-3 prostate 102% | SK-MEL-5 melanoma 105% | UACC-62 melanoma 102% | LOX IMVI melanoma 107% | SK-MEL-28 melanoma 105%

OCC(O)C(O)C(O)C(O)/C=N/O (configuration not stated)
inactive: HCT-15 colon 105% | HT29 colon 103% | SNB-75 CNS 96.1% | SNB-19 CNS 98.3% | U251 CNS 91% | PC-3 prostate 73.2% | SK-MEL-5 melanoma 101% | UACC-62 melanoma 93.3% | LOX IMVI melanoma 98.3% | SK-MEL-28 melanoma 114%

CCOC(=O)c1cc2cccc(OC)c2oc1=O
inactive: HCT-15 colon 97.3% | HT29 colon 113% | SNB-75 CNS 99.5% | SNB-19 CNS 105% | U251 CNS 105% | PC-3 prostate 106% | SK-MEL-5 melanoma 105% | UACC-62 melanoma 89.8% | LOX IMVI melanoma 104% | SK-MEL-28 melanoma 116%

CC(=Nc1ccccc1)C1=C(O)C(Cc2cccc(F)c2)NC1=O (configuration not stated)
inactive: SNB-75 CNS 78.3% | SNB-19 CNS 36.2% | U251 CNS 10.8% | PC-3 prostate 19.2% | UACC-62 melanoma 32.9% | SK-MEL-28 melanoma 63.5%
active: HCT-15 colon 8.21% | HT29 colon -12.1% | SK-MEL-5 melanoma 1.57% | LOX IMVI melanoma 5.05%

O=c1[nH]n(-c2ccccc2)c(=O)cc1Cl
inactive: HCT-15 colon 120% | HT29 colon 110% | SNB-75 CNS 95.2% | SNB-19 CNS 98.9% | U251 CNS 109% | PC-3 prostate 97.3% | SK-MEL-5 melanoma 102% | UACC-62 melanoma 87.3% | LOX IMVI melanoma 96% | SK-MEL-28 melanoma 117%

CC(O)COc1ccc(-c2ccccc2)cc1 (configuration not stated)
inactive: HCT-15 colon 96.3% | HT29 colon 116% | SNB-75 CNS 102% | SNB-19 CNS 98.4% | U251 CNS 99.7% | PC-3 prostate 101% | SK-MEL-5 melanoma 99.1% | UACC-62 melanoma 92.4% | LOX IMVI melanoma 101% | SK-MEL-28 melanoma 103%

Cc1ccc(Cl)cc1NC(=O)N(C)CCO
inactive: HCT-15 colon 110% | HT29 colon 133% | SNB-75 CNS 126% | SNB-19 CNS 101% | U251 CNS 102% | PC-3 prostate 96% | SK-MEL-5 melanoma 101% | UACC-62 melanoma 109% | LOX IMVI melanoma 107% | SK-MEL-28 melanoma 145%

CC1=CC(=O)c2ccccc2C1=O
inactive: HCT-15 colon 102% | HT29 colon 112% | SNB-75 CNS 90.9% | SNB-19 CNS 101% | U251 CNS 101% | PC-3 prostate 108% | SK-MEL-5 melanoma 103% | UACC-62 melanoma 100% | LOX IMVI melanoma 96.5% | SK-MEL-28 melanoma 116%

CCOC(=O)CSc1c([N+](=O)[O-])ncn1C
inactive: HCT-15 colon 93.7% | HT29 colon 104% | SNB-75 CNS 98.4% | SNB-19 CNS 99.6% | U251 CNS 97.9% | PC-3 prostate 106% | SK-MEL-5 melanoma 96.2% | UACC-62 melanoma 97.8% | LOX IMVI melanoma 97.7% | SK-MEL-28 melanoma 92.6%

O=c1[nH]nc(SC2CCCCC2)c(=O)[nH]1
inactive: HCT-15 colon 106% | HT29 colon 97.1% | SNB-75 CNS 82.3% | SNB-19 CNS 103% | U251 CNS 103% | PC-3 prostate 90.6% | SK-MEL-5 melanoma 112% | UACC-62 melanoma 113% | LOX IMVI melanoma 92.8% | SK-MEL-28 melanoma 94.8%

CC12CC3CC1C(C(=O)O2)C3C(=O)O (configuration not stated)
inactive: HCT-15 colon 104% | HT29 colon 98.9% | SNB-75 CNS 102% | SNB-19 CNS 98.6% | U251 CNS 103% | PC-3 prostate 101% | SK-MEL-5 melanoma 104% | UACC-62 melanoma 98.3% | LOX IMVI melanoma 99.7% | SK-MEL-28 melanoma 106%

CC(C)=CC(=O)OC(=O)C=C(C)C
inactive: HCT-15 colon 102% | HT29 colon 111% | SNB-75 CNS 90.3% | SNB-19 CNS 104% | U251 CNS 102% | PC-3 prostate 98.4% | SK-MEL-5 melanoma 98.8% | UACC-62 melanoma 98.2% | LOX IMVI melanoma 109% | SK-MEL-28 melanoma 102%

O=C1C=CC2=C3c4cc(O)c(O)cc4CC3(O)COC2=C1O (configuration not stated)
inactive: HCT-15 colon 105% | HT29 colon 100% | SNB-75 CNS 88% | SNB-19 CNS 104% | U251 CNS 105% | PC-3 prostate 93.7% | SK-MEL-5 melanoma 138% | UACC-62 melanoma 98.1% | LOX IMVI melanoma 99.2% | SK-MEL-28 melanoma 119%

CN(C)c1ccc(C(c2ccc(O)cc2)c2ccc(N(C)C)cc2)cc1
inactive: HCT-15 colon 70.8% | HT29 colon 86.2% | SNB-75 CNS 87.3% | SNB-19 CNS 97.2% | U251 CNS 98.5% | PC-3 prostate 88.7% | SK-MEL-5 melanoma 90.5% | UACC-62 melanoma 79.8% | LOX IMVI melanoma 88% | SK-MEL-28 melanoma 101%

O=C(O)CSCSCC(=O)O
inactive: HCT-15 colon 98.7% | HT29 colon 107% | SNB-75 CNS 77.2% | SNB-19 CNS 96.6% | U251 CNS 94.3% | PC-3 prostate 103% | SK-MEL-5 melanoma 103% | UACC-62 melanoma 100% | LOX IMVI melanoma 97.3% | SK-MEL-28 melanoma 97.8%

CCNc1nc2c(cnn2C)c(=O)[nH]1
inactive: HCT-15 colon 122% | HT29 colon 96.2% | SNB-75 CNS 88.6% | SNB-19 CNS 109% | U251 CNS 97.8% | PC-3 prostate 99% | SK-MEL-5 melanoma 96.7% | UACC-62 melanoma 107% | LOX IMVI melanoma 95% | SK-MEL-28 melanoma 118%

C/C(O)=C(\C=N\C(N)=S)C(=O)Nc1ccccc1
inactive: HCT-15 colon 110% | HT29 colon 101% | SNB-75 CNS 88.1% | SNB-19 CNS 100% | U251 CNS 97.4% | PC-3 prostate 93.5% | SK-MEL-5 melanoma 97.6% | UACC-62 melanoma 96.8% | LOX IMVI melanoma 96.7% | SK-MEL-28 melanoma 116%

Cc1cc(O)ccc1O
inactive: HCT-15 colon 108% | HT29 colon 114% | SNB-75 CNS 114% | SNB-19 CNS 112% | U251 CNS 107% | PC-3 prostate 97.7% | SK-MEL-5 melanoma 88.6% | UACC-62 melanoma 80.8% | LOX IMVI melanoma 92.5% | SK-MEL-28 melanoma 108%

O=[N+]([O-])c1ccc(Cl)c(S(=O)(=O)O)c1
inactive: HCT-15 colon 96.6% | HT29 colon 138% | SNB-75 CNS 85.8% | SNB-19 CNS 106% | U251 CNS 111% | PC-3 prostate 108% | UACC-62 melanoma 105% | LOX IMVI melanoma 102% | SK-MEL-28 melanoma 111%

CCS(=O)(=O)c1cc(=O)[nH]c(=O)[nH]1
inactive: HCT-15 colon 109% | HT29 colon 101% | SNB-75 CNS 82.4% | SNB-19 CNS 102% | U251 CNS 93.8% | PC-3 prostate 124% | SK-MEL-5 melanoma 93.2% | LOX IMVI melanoma 101% | SK-MEL-28 melanoma 98.9%

Oc1ccc(O)cc1
inactive: HCT-15 colon 101% | HT29 colon 97.7% | SNB-75 CNS 102% | SNB-19 CNS 115% | U251 CNS 99.1% | PC-3 prostate 89.2% | UACC-62 melanoma 103% | LOX IMVI melanoma 92.6% | SK-MEL-28 melanoma 112%

Cc1ccc(C(=O)NC2c3ccccc3Oc3ccccc32)cc1
inactive: HCT-15 colon 39.6% | HT29 colon 23.4% | SNB-75 CNS 34.9% | SNB-19 CNS 49% | U251 CNS 56.5% | PC-3 prostate 53.4% | SK-MEL-5 melanoma 62.7% | LOX IMVI melanoma 45% | SK-MEL-28 melanoma 61.4%

O=C(NCO)c1ccccc1
inactive: HCT-15 colon 101% | HT29 colon 109% | SNB-75 CNS 89.8% | SNB-19 CNS 107% | U251 CNS 105% | SK-MEL-5 melanoma 111% | UACC-62 melanoma 93.8% | LOX IMVI melanoma 105% | SK-MEL-28 melanoma 105%

Cc1cc(C)c(N)c(S(=O)(=O)O)c1
inactive: HCT-15 colon 100% | HT29 colon 103% | SNB-75 CNS 101% | SNB-19 CNS 96.5% | U251 CNS 98.2% | PC-3 prostate 96.6% | UACC-62 melanoma 93.1% | LOX IMVI melanoma 93.9% | SK-MEL-28 melanoma 132%

Cc1cc2nc(CO)[nH]c2cc1C
inactive: HCT-15 colon 107% | HT29 colon 102% | SNB-75 CNS 90.9% | SNB-19 CNS 98% | U251 CNS 108% | SK-MEL-5 melanoma 112% | UACC-62 melanoma 99.7% | LOX IMVI melanoma 110% | SK-MEL-28 melanoma 108%

O=C(O)C(O)c1ccccc1 (configuration not stated)
inactive: HCT-15 colon 113% | HT29 colon 115% | SNB-75 CNS 94.8% | SNB-19 CNS 108% | U251 CNS 103% | PC-3 prostate 97.3% | SK-MEL-5 melanoma 101% | UACC-62 melanoma 107% | LOX IMVI melanoma 94.2% | SK-MEL-28 melanoma 107%

COc1cc2c(cc1OC)[C@H](C(=O)O)[C@@H](c1ccc(OC(C)C)c(OC)c1)N(C)C2=O
inactive: HCT-15 colon 101% | HT29 colon 105% | SNB-75 CNS 90.4% | SNB-19 CNS 94.8% | U251 CNS 97.3% | PC-3 prostate 90% | UACC-62 melanoma 89.6% | LOX IMVI melanoma 94.7% | SK-MEL-28 melanoma 116%

From PubChem BioAssay (NCI)
